Key:
[1] = target: 5'-AMP-activated protein kinase catalytic subunit alpha-2 (Homo sapiens) (UniProt P54646); conditions: at 1 µM
[2] = target: T1, NUAK family SNF1-like kinase 1 (Homo sapiens) (UniProt O60285); conditions: at 0.1 µM
T1 sequence (whole entry): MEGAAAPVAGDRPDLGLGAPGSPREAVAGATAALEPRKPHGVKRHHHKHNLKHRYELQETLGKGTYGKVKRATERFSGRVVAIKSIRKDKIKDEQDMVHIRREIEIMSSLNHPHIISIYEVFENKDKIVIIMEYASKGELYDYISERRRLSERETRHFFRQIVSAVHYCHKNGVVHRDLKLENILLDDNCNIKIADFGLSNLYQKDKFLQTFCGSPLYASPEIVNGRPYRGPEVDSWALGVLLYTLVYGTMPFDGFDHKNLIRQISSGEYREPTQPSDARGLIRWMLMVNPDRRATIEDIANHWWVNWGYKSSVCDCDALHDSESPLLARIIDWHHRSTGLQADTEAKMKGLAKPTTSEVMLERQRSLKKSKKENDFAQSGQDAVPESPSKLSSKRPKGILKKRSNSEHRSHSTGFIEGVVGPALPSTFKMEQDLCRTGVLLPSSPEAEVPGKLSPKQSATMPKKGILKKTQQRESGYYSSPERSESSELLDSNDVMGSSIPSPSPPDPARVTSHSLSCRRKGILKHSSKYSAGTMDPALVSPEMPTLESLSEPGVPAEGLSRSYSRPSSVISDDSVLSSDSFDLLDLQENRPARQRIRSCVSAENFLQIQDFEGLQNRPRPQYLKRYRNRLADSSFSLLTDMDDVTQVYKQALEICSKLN

[3] = target: T1, NUAK family SNF1-like kinase 1 (Homo sapiens); conditions: at 1 µM
[4] = target: T2, Serine/threonine-protein kinase BRSK1 (Homo sapiens) (UniProt Q8TDC3); conditions: at 0.1 µM
T2 sequence (whole entry): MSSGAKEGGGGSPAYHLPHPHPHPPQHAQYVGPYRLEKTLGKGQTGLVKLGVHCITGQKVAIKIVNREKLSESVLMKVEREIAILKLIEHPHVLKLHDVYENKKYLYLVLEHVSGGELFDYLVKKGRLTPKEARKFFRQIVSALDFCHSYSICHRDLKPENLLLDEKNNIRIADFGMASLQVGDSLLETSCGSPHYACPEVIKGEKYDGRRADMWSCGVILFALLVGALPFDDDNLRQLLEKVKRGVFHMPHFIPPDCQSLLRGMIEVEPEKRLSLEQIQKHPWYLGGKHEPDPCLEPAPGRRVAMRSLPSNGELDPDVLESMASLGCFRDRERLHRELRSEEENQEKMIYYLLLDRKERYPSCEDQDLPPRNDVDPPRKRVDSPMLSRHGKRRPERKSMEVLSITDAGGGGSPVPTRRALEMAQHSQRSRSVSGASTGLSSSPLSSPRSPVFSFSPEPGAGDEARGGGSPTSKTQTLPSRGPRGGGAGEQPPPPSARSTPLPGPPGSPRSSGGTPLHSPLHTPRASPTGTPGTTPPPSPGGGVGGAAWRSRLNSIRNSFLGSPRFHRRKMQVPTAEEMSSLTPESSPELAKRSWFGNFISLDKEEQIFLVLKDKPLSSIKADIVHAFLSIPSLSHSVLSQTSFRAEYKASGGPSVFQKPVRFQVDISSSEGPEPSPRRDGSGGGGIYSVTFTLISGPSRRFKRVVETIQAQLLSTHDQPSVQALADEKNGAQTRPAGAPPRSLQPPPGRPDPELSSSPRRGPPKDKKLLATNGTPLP

[5] = target: T2, Serine/threonine-protein kinase BRSK1 (Homo sapiens); conditions: at 1 µM
[6] = target: T3, Serine/threonine-protein kinase BRSK2 (Homo sapiens) (UniProt Q8IWQ3); conditions: at 0.1 µM
T3 sequence (whole entry): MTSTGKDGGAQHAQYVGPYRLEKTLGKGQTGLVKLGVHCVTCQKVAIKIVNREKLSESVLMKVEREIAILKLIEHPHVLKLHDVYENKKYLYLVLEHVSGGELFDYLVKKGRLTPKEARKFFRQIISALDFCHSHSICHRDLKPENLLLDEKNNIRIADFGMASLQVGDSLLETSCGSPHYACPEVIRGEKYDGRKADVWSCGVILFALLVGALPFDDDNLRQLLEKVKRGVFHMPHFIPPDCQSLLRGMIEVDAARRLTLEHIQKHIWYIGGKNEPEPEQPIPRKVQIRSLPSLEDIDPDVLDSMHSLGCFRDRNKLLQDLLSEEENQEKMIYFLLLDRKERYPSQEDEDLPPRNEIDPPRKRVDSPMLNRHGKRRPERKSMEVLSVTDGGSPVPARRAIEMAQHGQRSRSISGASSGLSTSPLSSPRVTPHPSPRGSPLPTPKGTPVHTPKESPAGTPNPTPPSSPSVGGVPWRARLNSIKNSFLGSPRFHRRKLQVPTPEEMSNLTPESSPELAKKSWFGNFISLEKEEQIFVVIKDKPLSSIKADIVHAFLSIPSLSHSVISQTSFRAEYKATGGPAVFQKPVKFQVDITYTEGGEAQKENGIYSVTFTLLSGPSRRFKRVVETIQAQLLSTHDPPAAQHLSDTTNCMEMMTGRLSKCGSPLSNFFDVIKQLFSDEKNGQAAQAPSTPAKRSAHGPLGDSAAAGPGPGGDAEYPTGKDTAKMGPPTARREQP

[7] = target: T3, Serine/threonine-protein kinase BRSK2 (Homo sapiens); conditions: at 1 µM
[8] = target: Calcium/calmodulin-dependent protein kinase type 1D (Homo sapiens) (UniProt Q8IU85); conditions: at 0.1 µM
[9] = target: Calcium/calmodulin-dependent protein kinase type 1D (Homo sapiens) (UniProt Q8IU85); conditions: at 1 µM
[10] = target: Calcium/calmodulin-dependent protein kinase type II subunit alpha (Homo sapiens) (UniProt Q9UQM7); conditions: at 0.1 µM
[11] = target: Calcium/calmodulin-dependent protein kinase type II subunit alpha (Homo sapiens) (UniProt Q9UQM7); conditions: at 1 µM
[12] = target: Calcium/calmodulin-dependent protein kinase type II subunit delta (Homo sapiens) (UniProt Q13557); conditions: at 0.1 µM
[13] = target: Calcium/calmodulin-dependent protein kinase type II subunit delta (Homo sapiens) (UniProt Q13557); conditions: at 1 µM
[14] = target: T4, Calcium/calmodulin-dependent protein kinase type IV (Homo sapiens) (UniProt Q16566); conditions: at 0.1 µM
T4 sequence (whole entry): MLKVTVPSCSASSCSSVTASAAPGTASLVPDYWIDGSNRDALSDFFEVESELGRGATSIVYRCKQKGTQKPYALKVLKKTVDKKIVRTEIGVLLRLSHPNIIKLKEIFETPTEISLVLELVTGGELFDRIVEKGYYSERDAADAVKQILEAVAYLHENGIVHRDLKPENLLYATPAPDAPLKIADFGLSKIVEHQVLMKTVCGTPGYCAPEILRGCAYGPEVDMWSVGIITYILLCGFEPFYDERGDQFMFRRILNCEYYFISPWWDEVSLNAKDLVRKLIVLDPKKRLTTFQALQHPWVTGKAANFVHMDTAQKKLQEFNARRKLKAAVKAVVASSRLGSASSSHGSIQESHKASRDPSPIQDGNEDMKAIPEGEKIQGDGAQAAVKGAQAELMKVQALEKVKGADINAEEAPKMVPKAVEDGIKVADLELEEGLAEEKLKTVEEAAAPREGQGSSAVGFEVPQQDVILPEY

[15] = target: T4, Calcium/calmodulin-dependent protein kinase type IV (Homo sapiens); conditions: at 1 µM
[16] = target: T5, Serine/threonine-protein kinase Chk1 (Homo sapiens) (UniProt O14757); conditions: at 0.1 µM
T5 sequence (whole entry): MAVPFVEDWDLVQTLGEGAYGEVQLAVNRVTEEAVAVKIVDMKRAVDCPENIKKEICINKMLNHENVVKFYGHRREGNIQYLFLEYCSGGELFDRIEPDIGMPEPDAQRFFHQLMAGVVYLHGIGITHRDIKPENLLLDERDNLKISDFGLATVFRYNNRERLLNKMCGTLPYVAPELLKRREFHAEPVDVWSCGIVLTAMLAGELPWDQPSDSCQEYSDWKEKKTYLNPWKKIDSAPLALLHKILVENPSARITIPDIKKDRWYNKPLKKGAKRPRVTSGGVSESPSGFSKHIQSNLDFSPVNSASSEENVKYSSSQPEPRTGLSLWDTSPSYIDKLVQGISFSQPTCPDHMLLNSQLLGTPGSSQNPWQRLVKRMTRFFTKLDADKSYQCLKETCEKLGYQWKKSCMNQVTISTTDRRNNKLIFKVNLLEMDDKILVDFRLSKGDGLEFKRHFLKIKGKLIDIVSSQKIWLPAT

[17] = target: T5, Serine/threonine-protein kinase Chk1 (Homo sapiens); conditions: at 1 µM
[18] = target: Serine/threonine-protein kinase Chk2 (Homo sapiens) (UniProt O96017); conditions: at 0.1 µM
[19] = target: Serine/threonine-protein kinase Chk2 (Homo sapiens) (UniProt O96017); conditions: at 1 µM
[20] = target: Death-associated protein kinase 1 (Homo sapiens) (UniProt P53355); conditions: at 0.1 µM;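 further: reported figure is the mean inhibition of DAPK1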
Chain of Death-associated protein kinase 1 (Homo sapiens) (P53355 whole entry, looked up): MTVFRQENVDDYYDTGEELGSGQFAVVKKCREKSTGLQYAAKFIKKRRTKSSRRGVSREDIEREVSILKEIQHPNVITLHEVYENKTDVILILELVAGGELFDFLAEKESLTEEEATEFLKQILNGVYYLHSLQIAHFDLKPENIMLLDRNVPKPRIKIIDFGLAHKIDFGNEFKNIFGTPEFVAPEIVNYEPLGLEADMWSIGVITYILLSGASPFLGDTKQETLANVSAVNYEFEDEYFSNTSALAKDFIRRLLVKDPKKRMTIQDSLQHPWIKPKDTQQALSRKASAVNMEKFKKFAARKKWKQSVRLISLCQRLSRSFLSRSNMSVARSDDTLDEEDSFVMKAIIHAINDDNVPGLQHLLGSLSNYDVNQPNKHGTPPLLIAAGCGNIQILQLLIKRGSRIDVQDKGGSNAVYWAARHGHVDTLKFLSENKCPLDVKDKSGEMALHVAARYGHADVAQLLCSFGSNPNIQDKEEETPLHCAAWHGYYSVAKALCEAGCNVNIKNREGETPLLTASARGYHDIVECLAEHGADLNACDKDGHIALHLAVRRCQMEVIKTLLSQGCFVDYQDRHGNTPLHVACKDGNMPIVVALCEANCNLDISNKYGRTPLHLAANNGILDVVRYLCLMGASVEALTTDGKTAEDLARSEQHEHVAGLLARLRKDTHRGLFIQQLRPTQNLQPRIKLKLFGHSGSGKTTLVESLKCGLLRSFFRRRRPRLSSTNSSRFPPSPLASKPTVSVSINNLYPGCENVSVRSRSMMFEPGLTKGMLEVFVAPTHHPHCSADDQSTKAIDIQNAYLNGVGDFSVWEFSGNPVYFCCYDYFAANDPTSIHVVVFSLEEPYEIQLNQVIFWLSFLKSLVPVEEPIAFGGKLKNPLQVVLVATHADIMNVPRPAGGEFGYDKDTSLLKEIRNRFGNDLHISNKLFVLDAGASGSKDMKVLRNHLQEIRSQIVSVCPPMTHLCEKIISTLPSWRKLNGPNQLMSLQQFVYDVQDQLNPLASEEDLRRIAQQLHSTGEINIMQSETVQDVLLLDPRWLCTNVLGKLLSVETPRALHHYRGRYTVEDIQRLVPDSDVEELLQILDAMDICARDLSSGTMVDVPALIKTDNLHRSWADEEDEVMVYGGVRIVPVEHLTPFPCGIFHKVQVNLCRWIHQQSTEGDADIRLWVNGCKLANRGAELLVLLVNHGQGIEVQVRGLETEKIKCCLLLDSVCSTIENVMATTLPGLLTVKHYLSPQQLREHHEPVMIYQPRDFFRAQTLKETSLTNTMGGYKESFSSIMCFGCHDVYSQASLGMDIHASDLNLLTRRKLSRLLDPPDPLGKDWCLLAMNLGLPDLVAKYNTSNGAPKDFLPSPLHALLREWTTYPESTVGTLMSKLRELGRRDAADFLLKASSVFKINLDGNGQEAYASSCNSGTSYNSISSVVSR

Chain of Serine/threonine-protein kinase Chk2 (Homo sapiens) (O96017 whole entry): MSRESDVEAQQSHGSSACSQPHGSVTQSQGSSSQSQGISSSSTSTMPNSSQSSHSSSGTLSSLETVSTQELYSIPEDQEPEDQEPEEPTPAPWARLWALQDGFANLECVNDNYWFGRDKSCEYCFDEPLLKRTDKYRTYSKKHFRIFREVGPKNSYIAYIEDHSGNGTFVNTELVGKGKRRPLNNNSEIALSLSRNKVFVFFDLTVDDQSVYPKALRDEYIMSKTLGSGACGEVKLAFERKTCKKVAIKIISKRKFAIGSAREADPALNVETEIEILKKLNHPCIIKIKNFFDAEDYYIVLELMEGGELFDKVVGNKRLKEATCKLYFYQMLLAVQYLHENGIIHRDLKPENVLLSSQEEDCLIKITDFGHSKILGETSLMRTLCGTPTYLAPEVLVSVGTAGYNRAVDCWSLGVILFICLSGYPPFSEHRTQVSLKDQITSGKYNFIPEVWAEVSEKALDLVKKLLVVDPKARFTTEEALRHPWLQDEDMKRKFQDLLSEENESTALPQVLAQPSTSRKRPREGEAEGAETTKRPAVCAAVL
Chain of Calcium/calmodulin-dependent protein kinase type 1D (Homo sapiens) (Q8IU85 whole entry, looked up): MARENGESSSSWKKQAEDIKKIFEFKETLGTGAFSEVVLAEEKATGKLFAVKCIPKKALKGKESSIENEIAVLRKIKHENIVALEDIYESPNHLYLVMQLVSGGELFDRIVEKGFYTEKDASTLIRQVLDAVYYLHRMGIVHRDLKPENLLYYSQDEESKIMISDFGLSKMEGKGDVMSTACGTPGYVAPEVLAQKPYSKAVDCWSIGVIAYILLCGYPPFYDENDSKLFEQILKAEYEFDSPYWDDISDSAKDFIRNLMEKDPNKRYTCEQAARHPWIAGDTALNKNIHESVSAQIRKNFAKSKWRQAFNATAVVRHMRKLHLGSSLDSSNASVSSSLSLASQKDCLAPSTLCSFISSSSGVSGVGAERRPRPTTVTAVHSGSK
Chain of 5'-AMP-activated protein kinase catalytic subunit alpha-2 (Homo sapiens) (P54646 whole entry, looked up): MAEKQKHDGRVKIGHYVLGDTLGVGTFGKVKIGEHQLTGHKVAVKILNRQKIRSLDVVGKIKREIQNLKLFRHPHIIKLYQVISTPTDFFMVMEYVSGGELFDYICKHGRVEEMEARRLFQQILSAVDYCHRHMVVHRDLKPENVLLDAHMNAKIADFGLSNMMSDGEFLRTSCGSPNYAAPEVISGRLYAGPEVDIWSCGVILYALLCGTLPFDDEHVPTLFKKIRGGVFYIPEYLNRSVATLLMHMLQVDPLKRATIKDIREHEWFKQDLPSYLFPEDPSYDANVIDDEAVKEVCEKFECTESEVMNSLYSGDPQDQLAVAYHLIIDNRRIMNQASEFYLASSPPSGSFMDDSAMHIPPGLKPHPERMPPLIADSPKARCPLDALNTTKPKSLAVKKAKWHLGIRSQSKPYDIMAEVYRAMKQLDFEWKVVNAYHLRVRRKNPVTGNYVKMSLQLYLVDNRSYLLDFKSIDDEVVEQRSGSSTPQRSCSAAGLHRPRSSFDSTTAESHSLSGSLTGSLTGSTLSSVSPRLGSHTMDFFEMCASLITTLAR
Chain of Calcium/calmodulin-dependent protein kinase type II subunit alpha (Homo sapiens) (Q9UQM7 whole entry): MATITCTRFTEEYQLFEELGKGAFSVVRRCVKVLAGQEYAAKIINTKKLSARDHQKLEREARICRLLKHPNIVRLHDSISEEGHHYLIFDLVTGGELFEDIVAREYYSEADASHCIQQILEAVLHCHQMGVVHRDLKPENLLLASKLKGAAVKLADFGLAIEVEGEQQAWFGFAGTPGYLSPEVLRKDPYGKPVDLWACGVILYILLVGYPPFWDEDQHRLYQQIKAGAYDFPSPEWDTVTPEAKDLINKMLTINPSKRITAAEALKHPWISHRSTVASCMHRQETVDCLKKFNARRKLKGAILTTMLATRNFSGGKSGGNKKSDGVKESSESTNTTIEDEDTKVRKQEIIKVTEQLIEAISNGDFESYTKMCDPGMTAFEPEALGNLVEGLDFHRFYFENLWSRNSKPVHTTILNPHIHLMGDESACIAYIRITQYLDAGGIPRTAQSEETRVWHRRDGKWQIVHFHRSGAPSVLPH
Chain of Calcium/calmodulin-dependent protein kinase type II subunit delta (Homo sapiens) (Q13557 whole entry): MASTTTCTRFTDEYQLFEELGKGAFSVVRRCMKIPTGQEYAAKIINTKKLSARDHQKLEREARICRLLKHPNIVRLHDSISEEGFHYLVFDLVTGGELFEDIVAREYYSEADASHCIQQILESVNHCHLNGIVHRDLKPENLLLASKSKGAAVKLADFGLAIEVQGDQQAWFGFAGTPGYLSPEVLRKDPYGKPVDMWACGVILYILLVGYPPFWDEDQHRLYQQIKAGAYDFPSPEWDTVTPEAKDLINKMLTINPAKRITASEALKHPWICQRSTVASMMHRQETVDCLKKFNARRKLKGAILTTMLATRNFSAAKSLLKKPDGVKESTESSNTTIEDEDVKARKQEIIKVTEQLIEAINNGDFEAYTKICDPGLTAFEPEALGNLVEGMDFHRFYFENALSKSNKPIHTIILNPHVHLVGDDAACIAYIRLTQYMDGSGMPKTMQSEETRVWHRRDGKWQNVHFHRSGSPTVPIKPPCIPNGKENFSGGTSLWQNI

COc1cc2ncn(-c3cc(O[C@@H](C)c4ccccc4Cl)c(C(N)=O)s3)c2cc1OC
inhibition [1]: 5.06%
inhibition [2]: 3.52%
inhibition [3]: 22.4%
inhibition [4]: 8.66%
inhibition [5]: 44%
inhibition [6]: 19.4%
inhibition [7]: 58.9%
inhibition [8]: 1.43%
inhibition [9]: 1.53%
inhibition [10]: 1.15%
inhibition [11]: -1%
inhibition [12]: 2.63%
inhibition [13]: 5.01%
inhibition [14]: -1.47%
inhibition [15]: -3.56%
inhibition [16]: 9.31%
inhibition [17]: 11.3%
inhibition [18]: 8.19%
inhibition [19]: 11.6%
inhibition [20]: 13.5%

COc1ccc(-c2coc3ncnc(N)c23)cc1
inhibition [1]: 5.94%
inhibition [2]: 3.47%
inhibition [3]: 1.24%
inhibition [4]: 3.33%
inhibition [5]: 4.41%
inhibition [6]: 2.46%
inhibition [7]: 4.44%
inhibition [8]: 1.1%
inhibition [9]: 2.41%
inhibition [10]: 3.92%
inhibition [11]: 3.94%
inhibition [12]: 3.92%
inhibition [13]: 5.31%
inhibition [14]: 1.63%
inhibition [15]: 1.94%
inhibition [16]: 9.42%
inhibition [17]: 12.4%
inhibition [18]: 7.79%
inhibition [19]: 8.17%
inhibition [20]: 10.8%

Nc1ncnc2occ(-c3ccc(NC(=O)Nc4cccc(C(F)(F)F)c4)cc3)c12
inhibition [1]: 5.34%
inhibition [2]: 1.07%
inhibition [3]: 8.04%
inhibition [4]: 0.85%
inhibition [5]: 10.2%
inhibition [6]: 5.5%
inhibition [7]: 9.75%
inhibition [8]: 0.29%
inhibition [9]: 7.97%
inhibition [10]: 2.71%
inhibition [11]: 1.03%
inhibition [12]: 3.02%
inhibition [13]: 2.75%
inhibition [14]: -0.91%
inhibition [15]: 4.17%
inhibition [16]: 6.67%
inhibition [17]: 5.24%
inhibition [18]: 3.95%
inhibition [19]: 6.09%
inhibition [20]: 8.33%

COc1ccc(COc2ccc(Cc3cnc(N)nc3N)cc2OC)cc1
inhibition [1]: 2.37%
inhibition [2]: 3.64%
inhibition [3]: 3.71%
inhibition [4]: 4.29%
inhibition [5]: 3.19%
inhibition [6]: 2.82%
inhibition [7]: 2.49%
inhibition [8]: 3.83%
inhibition [9]: 5.51%
inhibition [10]: 3.64%
inhibition [11]: 5.8%
inhibition [12]: 2.39%
inhibition [13]: 2.5%
inhibition [14]: 1.77%
inhibition [15]: 3.54%
inhibition [16]: 5.47%
inhibition [17]: 7.23%
inhibition [18]: 5.87%
inhibition [19]: 4.77%
inhibition [20]: 8.9%

Cc1nnc(-c2ccc(C)c(-c3ccc(C(=O)Nc4cccc(C#N)c4)cc3)c2)o1
inhibition [1]: 2.95%
inhibition [2]: 2.98%
inhibition [3]: 2.37%
inhibition [4]: 0.93%
inhibition [5]: 1.01%
inhibition [6]: 2.39%
inhibition [7]: 4.23%
inhibition [8]: 0.65%
inhibition [9]: 0.26%
inhibition [10]: 1.97%
inhibition [11]: 1.16%
inhibition [12]: 1.1%
inhibition [13]: 1.51%
inhibition [14]: -1.55%
inhibition [15]: -0.84%
inhibition [16]: 0.73%
inhibition [17]: 0.92%
inhibition [18]: 1.03%
inhibition [19]: 4.05%
inhibition [20]: 3.42%

COc1ccc(-c2ccncc2)cc1C(N)=O
inhibition [1]: 4.51%
inhibition [2]: 1.88%
inhibition [3]: 5.44%
inhibition [4]: 3.31%
inhibition [5]: 4.66%
inhibition [6]: 4.68%
inhibition [7]: 8.59%
inhibition [8]: -0.75%
inhibition [9]: 1.22%
inhibition [10]: 1.71%
inhibition [11]: 3.32%
inhibition [12]: 3.92%
inhibition [13]: 8.26%
inhibition [14]: -1.04%
inhibition [15]: 0.03%
inhibition [16]: 8.46%
inhibition [17]: 10.1%
inhibition [18]: 8.96%
inhibition [19]: 12.5%
inhibition [20]: 14%

— ChEMBL document CHEMBL1961873, “Compounds: GSK PKIS; Assays: Nanosyn kinase panel” (2012)
